Values joined by “and” are separate entries in the source; they are usually repeats but may differ in a detail not shown here. Equal values may be shown once. About 79,000 compounds went through this panel and 15% of them were active in at least one assay; those are over-represented in the sample as a whole. Cut-off read from the data, not from the text of the source: active = growth inhibition above about 70%; inactive = the rest.
How the values were obtained:
[1] = NCI Yeast Anticancer Drug Screen. Data for the rad50 strain (AID 155);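 note: 0% = growth of vehicle-only cultures of the same strain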; settings: S. cerevisiae rad50 strain growth inhibition; at 50.0 µM; active compounds read high
Summary of the method: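 A DNA repair-deficient yeast mutant serves as the test organism; compound-induced growth inhibition is calculated against vehicle-treated cells.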

[2] = NCI Yeast Anticancer Drug Screen. Data for the mec2-1 strain (AID 157); settings: S. cerevisiae mec2-1 strain, at 50.0 µM, active compounds read high
Summary of the method: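 Growth inhibition is read against vehicle-treated controls after compound exposure of the mec2-1 yeast strain, which is defective in DNA damage repair or cell cycle control.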

[3] = NCI Yeast Anticancer Drug Screen. Data for the sgs1 mgt1 strain (AID 161);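 note: 0% = growth of cultures given vehicle only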; settings: S. cerevisiae sgs1 mgt1 strain, at 50.0 µM, active compounds read high
Summary of the method: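 Yeast cells carrying a defined DNA-repair defect were exposed to test compounds. Growth inhibition was measured relative to vehicle-treated controls.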

[4] = NCI Yeast Anticancer Drug Screen. Data for the cln2 rad14 strain (AID 165);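 note: 0% = growth equal to vehicle treated cultures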; settings: S. cerevisiae cln2 rad14 strain, at 50.0 µM, active compounds read high
Summary of the method: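 Growth inhibition, relative to vehicle-treated controls, is the read-out. The test organism is a yeast strain with defined genetic alterations, cln2 rad14.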

[5] = NCI Yeast Anticancer Drug Screen. Data for the bub3 strain (AID 167); settings: S. cerevisiae bub3 mutant strain, at 50.0 µM, active compounds read high
Summary of the method: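 Inhibition values come from growth of compound-treated mutant yeast normalised to vehicle-treated controls.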

[6] = NCI Yeast Anticancer Drug Screen. Data for the mlh1 rad18 strain (AID 175); settings: S. cerevisiae mlh1 rad18 strain growth inhibition; at 50.0 µM; active compounds read high
Summary of the method: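 Cells of a genetically altered yeast strain, deficient in DNA damage repair, were treated with compound. Their growth was then compared with that of vehicle-treated cultures to give inhibition.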

Measured: growth inhibition

C[Si](C)(OC(=O)N(CCCl)CCCl)O[Si](C)(C)OC(=O)N(CCCl)CCCl
inactive: [1] 14.8% | [2] 1.05% | [3] -33.6% | [4] -11.4% | [5] -31% | [6] -45.6%

COc1ccc2c3c1O[C@H]1C(Br)C=C[C@H]4[C@@H](C2)N(C)CC[C@]314 (some centres undefined)
inactive: [1] -11.8% | [2] -15.8% | [3] 7.15% | [4] -22.6% | [5] 29.2% | [6] 8.35%

N#Cc1ccc(N)cc1
inactive: [1] -2.9% | [2] -7.9% | [3] -37.5% | [4] -10.8% | [5] -18.4% | [6] -16.8%

C/C(=C\COc1ccc2ccc(=O)oc2c1)C1=CC(=O)C(C)(C)O1
inactive: [1] -2.65% | [2] -17.2% | [3] 18.9% | [4] 9.85% | [5] -14.8% | [6] 12.2%

CCC(Br)C(=O)O (centres undefined)
inactive: [1] 26.6% | [2] -4.3% | [3] -0.3% | [4] -22.5% | [5] 24.4% | [6] 24.8%

C[C@]12CCC(O)CC1=CC[C@@H]1[C@@H]2CC[C@]2(C)C(O)[C@H](n3ccnc3)C[C@@H]12 (some centres undefined)
inactive: [1] 30.1% | [2] 33.6% | [3] -6.05% | [4] 25.1% | [5] -11.7% | [6] -13.4%

O=P1(O)NP(=O)(O)NP(=O)(O)NP(=O)(O)N1
inactive: [1] -9.45% | [2] 2.9% | [3] -9.8% | [4] -5.45% | [5] -18.1% | [6] -3.95%

C[N+]1(CCCl)CCc2cc([N+](=O)[O-])ccc2C1 (centres undefined)
inactive: [1] -25.1% | [2] -84.7% | [3] -24.9% | [4] -16.1% | [5] -12.6% | [6] -9.8%

ClCCN(CCCl)c1ccc(/C=N/N2CCN(/N=C/c3ccc(N(CCCl)CCCl)cc3)CC2)cc1
inactive: [1] 7.85% | [2] -2.9% | [3] 21.9% | [4] 7.85% | [5] -11.1% | [6] -1.25%

Cn1c(O)c(C(=O)NC2CCCCC2)c(=O)n(C)c1=S
inactive: [1] -6.1% | [2] 12.2% | [3] 18.9% | [4] 27.6% | [5] 8.5% | [6] 13.1%

O=C(CC(=O)C(F)(F)C(F)(F)C(F)(F)F)c1ccco1.[Ni]
inactive: [1] 17.2% | [2] 3.8% | [3] 27.9% | [4] -9.9% | [5] 2% | [6] 34.6%

CN(Cc1ccccc1)C1=NCCN1
inactive: [1] -1.85% | [2] 7.1% | [3] -2.95% | [4] -47.8% | [5] 15.1% | [6] 9.95%

NC(CCCc1ccc(N(CCCl)CCCl)cc1)C(=O)O (centres undefined)
inactive: [1] -1.55% | [2] -3.45% | [3] 8.75% | [4] -52.7% | [5] -6.15% | [6] -8.3%

NC(=O)C(CBr)NCc1ccccc1 (centres undefined)
inactive: [1] -0.1% | [2] -13.6% | [3] -6.15% | [4] -27.8% | [5] 6.7% | [6] -10.6%

CC(C)=CC1C(C(=O)OCCOc2ccccc2)C1(C)C (centres undefined)
inactive: [1] -0.75% | [2] -6.5% | [3] 10.2% | [4] -26.6% | [5] -13.6% | [6] -2.05%

C[C@@H]1C[C@@]2(O[C@@H]2C)C(=O)O[C@@H]2CCN3CC=C(COC(=O)[C@]1(C)O)[C@H]23
inactive: [1] -4.5% | [2] -16.2% | [3] -7.95% | [4] 13.3% | [5] -4.9% | [6] -75%

CN1CCC23c4c5cc(-c6cc7c8c(c6O)OC6C(O)C=CC9C(C7)N(C)CCC896)c(O)c4OC2C(O)C=CC3C1C5 (centres undefined)
inactive: [1] -5.2% and 0.8% | [2] -10.7% and -11.2% | [3] 1.9% and 2.85% | [4] -13.2% and 4.85% | [5] -4.45% and 7.4% | [6] -4.8% and 1.75%

CCCCCCCCCCCCCCC[As](=O)(O)CCCCCCCCCCCCCCC
inactive: [1] 21.8% | [2] 0.75% | [3] 11.9% | [4] 8.45% | [5] 6.75% | [6] 12.9%

COc1ccc([C@H]2N[C@@H]2c2ccccn2)cc1
inactive: [1] 3.25% | [2] -1.5% | [3] -7.2% | [4] 17.1% | [5] 4.8% | [6] 20.9%
